Assay outcomes deposited in PubChem BioAssay by National Center for Advancing Translational Sciences (NCATS).
PTHR1 ag: qHTS for PTHR1 Agonists: Primary Screen; HEK293 GP2 PTHR1 cells, GloSensor cAMP luminescence, 1 h; Potency, µM (titrated, usually from 115 µM), inactives show at the highest dose activation, usual class: activators; 410,000 compounds, 0.075% hits; AID 743266, 2014; note: nearly all actives have a fitted effect of over 55% in size
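HEK-293-derived GP2 cells expressing PTHR1 and a GloSensor cAMP reporter, 3,000/well, plated overnight, given luciferin plus IBMX (each 0.5 mM as added) for 1 h at 37 °C, then compound for 1 h at 37 °C. Luminescence was read after 15 min at room temperature.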
GLP1R ag: qHTS of GLP-1 Receptor Agonists; Glucagon-like peptide 1 receptor (Homo sapiens), P43220; HEK293 GLP-1R CRE-luciferase, luminescence, 4-6 h; cells express a hypersensitive GLP-1R form; Potency, µM (titrated, usually from 45.6 µM), for inactives: top-dose activation, most hits filed as activators; 380,000 compounds, 0.007% hits; AID 624172, 2012; note: % of control where 0% means no effect
Target sequence (P43220 whole entry, looked up): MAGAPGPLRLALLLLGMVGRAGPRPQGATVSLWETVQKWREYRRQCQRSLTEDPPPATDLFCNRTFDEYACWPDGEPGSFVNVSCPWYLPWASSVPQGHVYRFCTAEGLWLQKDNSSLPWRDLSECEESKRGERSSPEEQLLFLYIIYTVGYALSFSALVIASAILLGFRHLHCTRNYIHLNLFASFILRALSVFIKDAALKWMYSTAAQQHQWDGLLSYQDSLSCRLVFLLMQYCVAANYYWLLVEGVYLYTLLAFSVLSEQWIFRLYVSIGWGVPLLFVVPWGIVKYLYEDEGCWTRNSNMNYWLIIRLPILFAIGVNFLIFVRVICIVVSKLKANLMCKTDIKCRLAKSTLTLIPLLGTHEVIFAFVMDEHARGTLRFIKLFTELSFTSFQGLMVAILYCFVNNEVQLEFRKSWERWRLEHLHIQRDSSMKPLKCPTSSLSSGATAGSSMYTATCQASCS
GLP1R cytotox: qHTS of GLP-1 Receptor Inverse Agonists: Cytotox Screen | AID 624418, 2012 | 410,000 compounds, 0.13% hits | Potency, µM (titrated, usually from 38.3 µM), without a hit: top-dose activity change, negative = inhibition, hits mostly inhibitors | HEK293 cAMP-luciferase reporter cells, luminescence, 24 h;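 note: loss of luciferase light is scored as toxicity; % is set by controls: 0 for no effect and ±100 for the full control effect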
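Seeding density was 200 cells/uL; after overnight-length (12 h) culture, 23 nL compounds went on for 24 h at 37 °C. Readout used a luciferase detection reagent, luminescence taken after 12 min at room temperature.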
GLP1R inv ag: qHTS of GLP-1 Receptor Inverse Agonists (Inhibition Mode) | Glucagon-like peptide 1 receptor (Homo sapiens), P43220 | HEK293 GLP-1R CRE-luciferase, luminescence, 24 h; GLP-1R form is constitutively active | Potency, µM (doses to about 38.3 µM), for inactives: at the top dose activity change, negative = inhibition, actives largely listed as inhibitors | 410,000 compounds, 1.6% hits; note: % is set by controls: 0 for no effect and ±100 for the full control effect; nearly all actives have a fitted effect of over 55% in size
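Luminescence readout: a drop in cAMP-driven luciferase signal flags inverse agonism at a constitutively active GLP-1R stably expressed in HEK293. Compound exposure lasted 24 hr at 37 deg C, 5% CO2.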
Starred values were filed as active, the others as inactive; i = inactive; ? = inconclusive; nt = no result shown; [ ] = another dose, or the depositor's remark. Rows were chosen to be rich in hits. Some 1.7% of all compounds tested hit in one or more screens of this group. Calls come from the whole dose curve; as a rule, active = well fitted curve in the direction sought with a large enough effect; inconclusive = small, poorly fitted or top-dose-only effect, or another doubt; inactive = no such curve, though single readings can be large; an effect the other way counts as inactive or inconclusive. Potency is the fitted concentration of half-maximal effect.

SMILES | PTHR1 ag | GLP1R ag | GLP1R cytotox | GLP1R inv ag
CCCCN(Cc1ccccc1)C(=O)c1oc(=O)c2ccccc2c1-c1ccc(C)cc1 | ? | 1% | 3% | -3%
CC(C)(C)OC(=O)NCCCC[C@H](NC(=O)c1nc[nH]c1C(=O)N[C@@H](CCCCNC(=O)OC(C)(C)C)C(=O)OC(C)(C)C)C(=O)OC(C)(C)C | i | -4% | -3% | ?
O=C(O)[C@H](Cc1ccccc1)NC(=O)C(c1ccccc1)(c1ccccc1)c1ccccc1 | -7% | -4% | 0% | 10µM*
Cc1ccc(NC(=O)CN2C(=O)COc3ccc(S(=O)(=O)N4CCCCCC4)cc32)c(C)c1 | 7% | nt | 3% | -15%
COc1ccc(-c2nc3ccc(NS(=O)(=O)c4ccc(Cl)cc4)cc3o2)cc1 | -27% | nt | 24% | ?
COc1ccc(Nc2nnc(SCC(=O)/C=C3/N(C)c4ccccc4C3(C)C)s2)cc1 | -35% | -2% | -23% | 11µM*
CC(C)(C)OC(=O)NCCCCCNC(=O)c1nc[nH]c1C(=O)NCC(=O)OCc1ccccc1 | -24% | -13% | -42% | 11µM*
Cc1ccc(-n2cc(-c3ccccc3)c3c(NC4CCCC4)ncnc32)cc1 | i | nt | -8% | 2.5µM*
Cc1cccc(-c2cccc(NC(=O)C3CCCN(C(=O)c4csc(C)n4)C3)c2)c1 (centres undefined) | -50% | 7% | -16% | 5µM*
CO[C@H]1/C=C/O[C@@]2(C)Oc3c(C)c(O)c4c(O)c(c(/C=N\N5CCN(C6CCCC6)CC5)c(O)c4c3C2=O)NC(=O)/C(C)=C\C=C\[C@H](C)[C@H](O)[C@@H](C)[C@@H](O)[C@@H](C)[C@H](OC(C)=O)[C@@H]1C | nt | 0% | nt | nt
OCCNc1nc(Nc2ccccc2)nc2ccccc12 | i | 1% | 8% | 7.1µM*
CC1CC2(C)Oc3ccccc3CC2C(C)C1CNCCCN(C)C (centres undefined) | -5% | -8% | ? | 0.89µM*
CC1C(=O)C(C)C(c2ccc(Br)cc2)NC1c1ccc(Br)cc1 (centres undefined) | -36% | -2% | -14% | -18%
O=C(CC1C(=O)NCCN1C(=O)c1ccc(Cl)cc1)Nc1ccc(F)cc1 (centres undefined) | i | -11% | 1% | -2%
COc1ccc2[nH]c(=O)cc(C(=O)O)c2c1 | -18% | -1% | 11% | 2%
COc1ccccc1NC(=O)CSC1=Nc2ccccc2C2=NC(CCC(=O)NCc3ccco3)C(=O)N12 (centres undefined) | -23% | nt | -11% | -11%
C=C1CCC(O)C/C1=C/C=C1\CCC[C@]2(C)[C@@H]([C@H](C)/C=C/[C@H](C)C(C)C)CC[C@@H]12 (some centres undefined) | nt | 17% | nt | nt
CC1CCCCC1NC(=O)CO/N=C/c1ccccc1OC(F)F (centres undefined) | -16% | 25% | 0% | 10µM*
Cc1ccc(Cn2c(-c3ccccc3)nc3ccccc32)cc1 | -38% | nt | 17% | ?
CC(C)Oc1ccc(C(CCN)C2CCCCC2)cc1 (centres undefined) | -9% | -1% | ? | 10µM*
CN(C)C(=O)c1cn(-c2ccccc2)nc1-c1cccs1 | i | 15% | -1% | -9%
O=C(CSc1cccc[n+]1[O-])c1cc(Cl)ccc1Cl | i | 7% | 0.89µM* | ?
C/C(=N\NC(=O)c1ccc(Cl)cc1)c1ccc(Br)s1 | i | -6% | -15% | -5%
COc1cccc(N2C(=O)C(CC(=O)Nc3ccc(F)cc3)N(CCC3=CCCCC3)C2=O)c1 (centres undefined) | i | nt | ? | 10µM*
CCOc1ccc(NCc2nnc(SCc3ccc(Cl)cc3)n2-c2ccccc2)cc1 | -11% | -7% | -10% | 10µM*
SMILES | PTHR1 ag | GLP1R ag | GLP1R cytotox | GLP1R inv ag
O=[N+]([O-])c1cc(C(F)(F)F)ccc1NCCc1c[nH]c2ccc(O)cc12 | -1%[57.5 µM] | 12% | -12% | 0%
Cc1ccc(CN(Cc2ccco2)C(=O)c2ccc(Cl)cc2Cl)cc1 | -27% | nt | 8% | 13µM*
CCN1CCN(C(=O)CN(c2cccc(Br)c2)S(=O)(=O)c2ccccc2)CC1 | i | 0% | -1% | 0%
NC(Cc1ccc(C(F)(F)F)cc1)c1csc(NC(=O)Nc2ccccc2Cc2ccccc2)n1 (centres undefined) | -11% | -24% | ? | ?
CCCc1nc2ccccc2n1CCc1ccccc1 | i | 10% | -10% | 10µM*
Cc1oc(-c2ccc(C(=O)NCc3ccccc3)cc2)nc1CN1CCc2ccccc21 | -17% | nt | -6% | 10µM*
